Among all 320,000 compounds or so, about 1,300 (0.41%) were called active. About 3% were inconclusive and are not listed. How the calls were made is not given here. A selection follows. Measured potencies and affinities stand elsewhere.

The experiment is described as follows: growth inhibition of non-replicating M. tuberculosis (AID 488890).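 Further: plate controls were DMSO cells for no effect and high antibiotic wells for full effect.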 The settings on record: Mycobacterium tuberculosis non-replicating, at 25 µM, stronger effect = higher value.
One may read the inhibition as the relative decrease from the control value, in per cent. Consider `CC1=C(C(=O)c2ccccc2)C(c2ccc(N3CCOCC3)cc2)NC(=O)N1` (stereo not given), for which the inhibition was determined as 13.5%. Turning to `COc1ccc(OC)c(S(=O)(=O)N2CCCC(C(=O)N3CCOCC3)C2)c1` (stereo not given), the inhibition is -3.68%. Under `CN1CCN(C(=S)NC(=O)/C=C/c2ccccc2Cl)CC1` stands -10.3%; under `Cc1nc(C(=O)NCC(=O)c2ccc(Cl)cc2)c(C(F)(F)F)o1`, 75%; under `O=C(CCNC(=O)Cn1ccc2ccccc2c1=O)NCc1ccc(F)cc1Cl`, -3.09%.

With `NC(=O)CCC(NS(=O)(=O)c1ccc(Cl)cc1)C(=O)NCc1ccc(Cl)cc1` (stereo not given), the inhibition stood at 0.33%. The value for `Cc1cccc(-n2c(-c3ccc(Br)o3)n[nH]c2=S)c1` was -15%. The value for `CCOc1cccc(CNCCO)c1OCc1ccc(Cl)cc1Cl` was 42.6%; that for `COc1cc(CNC2CCCC2)cc(Cl)c1OCc1ccccc1F` was 78.7%. The value for `COc1cc(CNCc2ccccc2)cc(Cl)c1OC` was -13.6%; that for `COc1cc(CNC2CCCC2)cc(Br)c1OCC(=O)Nc1ccccc1C` was 45.5%; that for `CCCCNCc1cc(Br)c(OCC(=O)NCc2ccccc2)c(OC)c1` was 68.2%. For `COc1cc(CNC2CCCCCCC2)cc(Cl)c1OC`, the inhibition turned out to be 9.81%.

`CCOc1cc(CNCCc2ccc(S(N)(=O)=O)cc2)cc(Cl)c1OCc1ccccc1`: the inhibition worked out at 73%.

With `OCCNCc1ccc(OCc2ccc(Cl)cc2Cl)cc1`, the inhibition turned out to be 61.3%. Under `COc1ccc(-c2n[nH]c(=S)n2-c2ccc(C)cc2C)cc1` stands -17.9%. The value for `Cc1ccc(S(=O)(=O)CCc2nnc(N)s2)cc1C` was 4.5%.

Consider `Cc1oc(-c2ccccc2F)nc1CSCC(=O)NC1CC1`, for which the inhibition was -0.31%. The value for `Cc1c(CC(=O)O)c(=O)oc2c(C)c(OCc3ccccc3)ccc12` was -3.08%; that for `CCN(CC(=O)Nc1cccc(C(C)=O)c1)S(=O)(=O)c1ccccc1` was -4.85%. Under `O=C(c1cccnc1)N1CCN(S(=O)(=O)c2ccc3ccccc3c2)CC1` stands 9.44%; under `CC(NC(=O)CN1C(=O)NC2(CCCC2)C1=O)c1ccc2ccccc2c1` (stereo not given), 9.54%; under `CCN1CCC(NCCc2ccc(F)cc2)CC1`, -11.9%. Regarding `CN(C(=O)c1ccc2c(Cl)c3c(nc2c1)CCC3)c1ccccc1`, the inhibition came out at 32.3%.

`Cc1ccc(N(CC(=O)Nc2c(C)n(C)n(-c3ccccc3)c2=O)S(C)(=O)=O)c(C)c1`: the inhibition was -0.1%.

As for `O=P(O)(O)COc1ccccc1P(=O)(c1ccccc1)c1ccccc1`, the inhibition is -12.2%. Under `Cc1noc(C)c1COC(=O)COc1ccc(C#N)cc1` stands 38.3%; under `Cc1noc(C)c1COC(=O)COc1cccc2c1OC(C)(C)C2`, 39.2%; under `O=C(Nc1ccc(N2CCN(C(=O)c3ccco3)CC2)cc1)c1cccs1`, 38.8%. Under `O=C(Nc1ccc(N2CCN(C(=O)c3cccs3)CC2)c(Cl)c1)c1ccco1` stands 9.48%; under `O=C(Nc1cccc(S(=O)(=O)N2CCCCCC2)c1)C1CCC1`, -14%; under `COc1ccc(OCC(=O)NNC(=O)C(=O)Nc2ccccc2)cc1`, 75.3%. Under `COC(=O)c1ccc(NC(=O)c2cccc(OC)c2)cc1` stands 27.8%; under `COc1ccc(NC(=O)C(=O)NNC(=O)COc2ccc(OC)cc2)cc1`, 6.66%.

Regarding `COc1ccc(OCC(=O)NNC(=O)C(=O)Nc2ccc(C)cc2)cc1`, the inhibition stood at 7.2%. Take `CCc1ccc(NC(=O)Nc2cccc(OC)c2)cc1`: the inhibition is 60.4%. Under `CCc1ccc(NC(=O)COc2cccc(-n3cnnn3)c2)cc1` stands 23.8%. For `CCCC(c1nnnn1Cc1ccco1)N1CCC(C(N)=O)CC1` (stereo not given), the inhibition was -17.6%. Under `Cc1ccc(CN2CCSc3ccc(C(=O)NCc4ccccn4)cc32)cc1` stands 29.8%; under `CC(=O)Nc1cccc(NC(=O)c2cc(-c3cccnc3)nc3ccc(Cl)cc23)c1`, 14.7%. Under `CCc1ccc(N(CC(=O)NCc2ccco2)C(=O)CCC(=O)Nc2ccccn2)cc1` stands -13.9%; under `CCC(C)c1ccc(O)c(NC(=O)c2cccnc2)c1` (stereo not given), 5.33%. The value for `CCC(C)c1ccc(O)c(N)c1` (stereo not given) was 1.15%. As to `CC(C)CN(C(=O)COC(=O)C1=COCCO1)c1c(N)n(Cc2ccccc2)c(=O)[nH]c1=O`, the inhibition was determined as 0.83%. With `O=C(CC1SC(N2CCOCC2)=NC1=O)Nc1cccc(C(F)(F)F)c1` (stereo not given), the inhibition came out at 9.06%. Under `COc1cccc(NC(=O)CCN2C(=O)c3ccc([N+](=O)[O-])cc3C2=O)c1` stands -4.23%. Under `C=CCN1C(=O)C(CC(=O)Nc2ccccc2)S/C1=N/c1nccs1` (stereo not given) stands -1.19%; under `Cc1cc(C)n(-c2nnc(C)c(=O)[nH]2)n1`, 1.82%.

Turning to `Cc1cc(=O)[nH]c(N2CCCC2)n1`, the inhibition is -4.14%. Regarding `CCc1c(C)nc(SCc2cccnc2)[nH]c1=O`, the inhibition is -9.77%. Under `Cc1nn(-c2cccc3cccnc23)c(=O)c2ccccc12` stands 0.08%.

Regarding `O=C(c1ccc(Oc2ccc([N+](=O)[O-])cc2)cc1)N1CCCCCC1`, the inhibition was determined as 65.4%. Take `O=C(Cc1ccc([N+](=O)[O-])cc1)N1CCCCCC1`: the inhibition came out at 5.47%. With `Cc1ccccc1NC(=O)c1cccc(S(=O)(=O)N2CCOCC2)c1`, the inhibition was -10.8%. Take `OC(C#CCN1CCCC1)c1ccccc1` (stereo not given): the inhibition is -3.04%. Regarding `c1csc(CN2CCOCC2)c1`, the inhibition was -3.64%. Take `COc1cc(C(=S)N2CCN(C(c3ccccc3)c3ccccc3)CC2)cc(OC)c1O`: the inhibition was found to be 12.6%. `CCCc1cc(=O)oc2c(C)c(OCC(=O)N3CCC[C@@H]3C(=O)O)ccc12`: the inhibition is -11.2%. As for `CCOC(=O)/C(=N\Nc1cc(Cl)ccc1Cl)N1CCN(CC)CC1`, the inhibition was 46%. Under `COc1ccc(CN2C(=O)C(O)(CC(=O)c3ccc4c(c3)OCO4)c3ccccc32)cc1OC` (stereo not given) stands 12.6%; under `Cc1[nH]c2ccccc2c1C(=O)NS(=O)(=O)Nc1ccc(F)cc1`, -2.71%; under `COc1ccccc1Oc1ccc(NC(=O)Cc2ccccc2)cc1`, 19.6%. Under `O=c1ccc(=O)n(-c2ccccc2)[nH]1` stands 20%; under `O=c1[nH][nH]c(=O)n1-c1ccccc1`, -3.31%. The value for `CCOC(=O)c1cn(Cc2ccc(C)cc2)nn1` was 75.3%; that for `CCOC(=O)c1cn(Cc2ccccc2)nn1` was 74.6%; that for `CCc1nnc(NC(=O)CSc2nncc(=O)n2N)s1` was -12.3%. For `Cn1cnnc1SCCNS(=O)(=O)c1ccccc1`, the inhibition was 2.23%.

As for `CCOC(=O)c1c(C)[nH]c(C(=O)OCC(=O)NCc2ccc(C)cc2)c1C`, the inhibition is -10.5%. Under `C/C(CC(=O)Nc1ccc(N(C)C)cc1)=N\NC(=O)c1ccc(F)cc1` stands 8.75%; under `C/C(CC(=O)Nc1ccc(N(C)C)cc1)=N\NC(=O)c1ccc(Cl)cc1`, 8%. Under `Cc1cc(C)c(S(=O)(=O)NCC(=O)NCc2ccco2)c(C)c1` stands 0.05%; under `COC1C(C)=C(C)C(=O)N1Cc1ccccc1` (stereo not given), -5.86%; under `C/C(=N\O)c1cc(Cl)cc(Cl)c1O`, 19%.

In the case of `C/C(=N\O)c1ccc(Cl)cc1Cl`, the inhibition came out at 1.76%. The value for `CCCCC(=O)N=c1sc2cc(S(C)(=O)=O)ccc2n1C` was -0.02%; that for `O=C(Nc1nnc(-c2ccccc2)o1)c1cc(Cl)sc1Cl` was 9.95%. The value for `COc1cccc(C(=O)Nc2cccc(-c3nnc(-c4ccccc4)o3)c2)c1` was -7.83%.

Consider `COC(=O)c1ccc(C(=O)Nc2nnc(-c3cccnc3)o2)cc1`, for which the inhibition is 7.58%. As to `O=C(Nc1ccc(F)cc1)c1cc(Cl)sc1Cl`, the inhibition worked out at 70.7%.

Consider `O=C(Nc1nnc(-c2cccnc2)o1)c1ccccc1Cl`, for which the inhibition was found to be 35.5%. Under `CS(=O)(=O)c1cccc(-c2nnc(NC(=O)c3ccc4ncsc4c3)o2)c1` stands -2.94%; under `O=C(Nc1nnc(-c2ccc(F)cc2)o1)c1cccc([N+](=O)[O-])c1`, -8.79%; under `CS(=O)(=O)c1ccccc1-c1nnc(NC(=O)c2ccc3ncsc3c2)o1`, 10.1%.

On to `O=C1CC(N2CCC(c3nc4ccccc4[nH]3)CC2)C(=O)N1c1cccc(F)c1` (stereo not given), for which the inhibition was 20.2%. Under `CCOC(=O)Cn1c(=NC(=O)CSC(C)=O)sc2cc(F)ccc21` stands 30.8%; under `Cc1nc(OCc2c(C)noc2C)c2ccccc2n1`, -6.1%; under `Brc1ccc(-c2ccccc2)cc1`, 27.1%. For `Cc1ccc(OCC(=O)Nc2ccccc2C(=O)N2CCCC2)cc1`, the inhibition worked out at 1.03%. Under `Cc1nnsc1C(=O)Nc1ccc(Cl)cc1` stands -9.77%; under `Cc1nnsc1S(=O)c1ccc(Cl)cc1` (stereo not given), -4.16%; under `Cc1cccc(-c2nc3cc([N+](=O)[O-])ccc3o2)c1`, 4.61%. As to `COc1ccc(-c2[nH]nc3oc(=O)cc(C)c23)cc1`, the inhibition worked out at 7.5%. Under `Cc1nc2ncccn2c1-c1csc(Nc2cccc(C(=O)O)c2)n1` stands -13.4%; under `CC1CCC(NS(=O)(=O)c2cccc3nsnc23)CC1` (stereo not given), 0.44%. Consider `CCCCOc1ccc(-c2nnn(CC(=O)Nc3ncc(CC(=O)OCC)s3)n2)cc1`, for which the inhibition came out at 78.8%. Under `CCC(C(=O)O)n1nnc(-c2ccc(-c3ccc(OC)cc3)cc2)n1` (stereo not given) stands 28%.

On to `COc1cccc(C(=O)/C=C2\NCCc3cc(OC)c(OC)cc32)c1`, for which the inhibition turned out to be 21.5%. The value for `CCN1CCN(C(=O)N(c2ccccc2)c2ccccc2)CC1` was -28.4%; that for `NC(=O)CC(NC(=O)Cc1cccc2ccccc12)c1ccc(NCCN2CCCCC2)c([N+](=O)[O-])c1` (stereo not given) was 3.25%; that for `OC(COC(c1ccc(F)cc1)c1ccc(F)cc1)CN1CCCC1` (stereo not given) was 1.01%.

As for `OC1CCCN(CC(O)COC(c2ccc(F)cc2)c2ccc(F)cc2)C1` (stereo not given), the inhibition was -5%. Under `CCOC(=O)C1(CCOc2ccccc2)CCN(Cc2ccc(O)c(Cl)c2)CC1` stands 63.3%; under `CN1CCN(NC(=O)c2ccc(Cl)c(S(=O)(=O)Nc3ccc(Cl)cc3)c2)CC1`, -0.68%; under `CCCN(CC(=O)Nc1ccccc1C)C(=O)c1ccc(C(=O)c2ccccc2)cc1`, 18.4%. Under `COc1ccc(C(=O)N2CCNC(=O)C2CC(=O)Nc2cc(Cl)ccc2OC)cc1` (stereo not given) stands 0.76%.

With `O=C(Cc1ccc(-n2cccc2)cc1)NC1CCCCCC1`, the inhibition came to 19.9%. The value for `CCOC(=O)Cn1cc(/C=C/[N+](=O)[O-])c2ccccc21` was 72.6%; that for `CCOC(=O)COc1ccccc1/C=N/O` was 15%.

For the compound `CCC(=O)Nc1cccc(NC(=O)c2ccc(Br)cc2)c1`, the inhibition was determined as 1.37%. The value for `COC(=O)c1cn(NC(=O)c2ccncc2)c(=O)c2ccccc12` was 14.3%. Under `COC(=O)c1cn(NC(=O)c2cccnc2)c(=O)c2ccccc12` stands -6.97%. Under `CCCCCCCCCCC(=O)NNC(=O)c1c(O)c2ccccc2n(CC)c1=O` stands -9.98%; under `COc1cc(C(=O)NCc2ccc(F)cc2)cc(Cl)c1OC`, -11.2%. Consider `CCCCn1c(N)c(N(CCOC)C(=O)CCNC(=O)c2ccc(Cl)cc2)c(=O)[nH]c1=O`, for which the inhibition was -12.2%.

(Values after PubChem BioAssay AID488890 (Southern Research Specialized Biocontainment Screening …, 2010).)
